This is part of a sample that, as a whole, favours compounds with a hit. Of some 83,000 tested, about 20% had one in any assay.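 Method: cells in 96-well plates; compound added at one concentration; 48 h incubation; percent growth measured; values under 10 scored active.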 A number with no mark means an inactive call. The source made the active and inactive calls.

In the assay the test system is NCI-H522 lung. The experiment in a line: NCI-60 one-dose screen, 48 h (100 = growth as untreated, 0 = no growth, -100 = all killed). As to conditions: 10 µM unless noted. As for the experimental part: Growth inhibition of the NCI-H522 human Non-Small Cell Lung tumor cell line is measured as a screen for anti-cancer activity. Cells are grown in 96 well plates and exposed to the test compound for 48 hours. Compounds are tested at a single concentration, which is 10^-5 M for most compounds. The reported endpoint is percent growth (GI% or GIPRCNT), where numbers from 0 - 100% represent growth inhibition, and numbers from -100% - 0 represent cell death. For example, a value of 40 represents 60% growth inhibition. A value of 0 means no net growth occurred over the course of the experiment. A value of -40 indicates 40% of cells at the beginning of the experiment died by the end of the experiment. A value of -100 means all cells are dead at the end of the experiment.
NCI-60 Human Tumor Cell Lines Screen was performed using the standard one-dose NCI protocol, which is described in more detail at https://dtp.cancer.gov/discovery_development/nci-60/default.htm.
Compounds with GIPRCNT values below 10 were considered active. Activity score was based on GIPRCNT using the following formula: […]
Score is 0 for GIPRCNT values of 100 or above, 50 for GIPRCNT values of 0, and 100 for GIPRCNT values of -100.
As for `Fc1ccc(-c2cn3c(nc4ccccc43)c(-c3ccccc3)n2)cc1`, the growth is 64.7%.
Turning to `O=[N+]([O-])CC(c1ccccc1F)c1c[nH]c2ccccc12` (stereo not given), the growth is 23.2%.
For the molecule `Oc1ccc(C(c2ccc(O)cc2)c2ccc(Br)cn2)cc1`, the growth is 42.6%.
For `CN(CCN(C)c1ccc(C(=N)N)cc1)c1ccc(C(=N)N)cc1` the value was 92.4%; for `C=C1C(=O)O[C@H]2[C@H]1CC/C(COC(=O)NCc1c[nH]c3ccc(Cl)cc13)=C\CC[C@@]1(C)O[C@@H]21`, -90.4% (active); for `CC1(C)CC[C@]23CC[C@]4(C)[C@H](CC[C@@H]5[C@@]6(C)CCCNC(C)(C)[C@@H]6CC[C@]54C)[C@H]2[C@H]1OC3`, 9.35% (active).
The same measure for `COc1cc2nc(-c3ccc(Cl)cc3)cc(OCCCN3CCCC3)c2cc1OC`: 38.1%; for `COc1ccc(/C=N/NC(=O)c2cnn3c2NC(c2ccccc2)C3)cc1OC` (stereo not given): 42.8%; for `CN(C)CCC(=O)c1ccc([N+](=O)[O-])cc1`: -23% (active).
The same measure for `O=C(Nc1ccc(Cl)cc1)c1cc(NCc2cc(O)ccc2O)ccc1O`: -59.7% (active); for `CCc1c(Cl)nc(N)nc1Nc1ccc(C)c(C)c1`: 81.9%.
With `Cc1ccc(-c2[nH][nH]c(=O)c2-c2nc3ccccc3s2)cc1`, the growth was 89.2%.
For `Cc1cc2cc3ccc(N(C)C)cc3nc2cc1N` the value was -49.9% (active); for `O=C1Nc2ccc(F)cc2/C1=C\c1c(-c2ccccc2)nc2ccccn12`, 21.3%.
Take `COc1ccc(CCn2cncc2-c2c[nH]c3ccccc23)cc1`: the growth was 83.7%.
The same measure for `CN(C)c1ccc(Nc2c3ccccc3nc3cc(NC(=O)CCN4CCCC4)ccc23)cc1`: -32.8% (active); for `O=[N+]([O-])c1ccc(NC(=S)N/N=C/c2cc3ccccc3n3nnnc23)cc1`: 35.4%; for `O=S(=O)(NCCNc1nccc(-c2c(-c3cccc(O)c3)nc3occn23)n1)c1ccc(Cl)cc1`: 98.6%.
For `CCN(CC)CC[n+]1cc2cc(OC)c(OC)cc2c2ccc3cc4c(cc3c21)OCO4`, the growth was -19.1% (active).
Regarding `Nc1ccccc1NC(=O)c1ccc(-n2nc(-c3ccccc3)c3ccccc32)cc1`, the growth is 25%.
On to `CNC(=O)c1cccc(Cn2nc(C)c(NC(=O)c3ccc(COc4ccc(C(F)(F)F)cc4C)cc3)c2C)n1`, for which the growth was 40%.
The same measure for `CC(=O)Nc1ccc(-n2cnc3cc(-c4ccc(OCCN5CCCCC5)cc4)ccc32)cc1`: 91.9%; for `N#Cc1c(NC(=O)NCc2ccccc2)sc2c1CCCCC2`: 12.1%.
In the case of `Cc1ccc(-c2nc3ccccn3c2/C=C2/C(=O)Nc3cc(Cl)ccc32)cc1`, the growth is 68.7%.
For `CCOC(=O)c1cc(C(=O)c2ccc(OC)c(OC)c2)n2c1ccc1ccccc12` the value was 86%; for `O=C(Cn1c[n+](CC(=O)c2ccc(-c3ccccc3)cc2)c2ccccc21)Nc1cccc2cccnc12`, 2.6% (active).
As for `O=C1Nc2cc(-c3cccc([N+](=O)[O-])c3)ccc2/C1=C/c1ccc[nH]1`, the growth was 78.3%.
For `CCCOc1ccc(/C=N/Nc2cc(C)nc3ccc(Br)cc23)cc1` the value was 101%; for `N#Cc1cc(-c2nc3ccccc3s2)c(=O)n(NS(=O)(=O)c2ccccc2)c1N`, 94.2%.
As for `NS(=O)(=O)c1ccc(CCN2C(=O)c3cc(Cl)c(Cl)cc3C2=O)cc1`, the growth was 86.5%.
Turning to `CCOC(=O)[C@@H](C)C[C@H](Cc1ccccc1)NC(=O)c1csc([C@@H](C[C@H](C(C)C)N(C)C(=O)[C@@H](NC(=O)[C@H]2C[C@H](O[Si](C)(C)C(C)(C)C)CCN2C)C(C)C)OC(C)=O)n1`, the growth was -46.7% [9.25 µM] (active).
The same measure for `COc1ccc(C(=O)c2cc(OC)c(OC)c(OC)c2)cc1O`: 12.4%.
As for `N#CC1=C(/N=C/c2ccccc2)Oc2c(ccc3ccccc23)C1c1ccc([N+](=O)[O-])cc1` (stereo not given), the growth was 86.2%.
For `CCCOc1ccc(/C=N/Nc2cc(C)nc3ccc(Cl)cc23)cc1` the value was 86.9%; for `COc1ccc(C/C(=C(\C)c2ccc(OCCN3CCCC3)cc2)c2ccc(OCCN3CCCC3)cc2)cc1`, 56.8%; for `CN1C(=O)NC(c2ccc3c(c2)OCO3)C=C1c1ccccc1` (stereo not given), 80%.
In the case of `CCOC(=O)C1=C(CCl)NC(=O)NC1c1ccc2c(c1)OCO2` (stereo not given), the growth is -42.3% (active).
As for `N#CC1C(C#N)C(C(=O)c2ccc(Br)cc2)N2c3ccccc3C=CC12` (stereo not given), the growth is 78.6%.
Consider `O=C(CCN1CCCC1)Nc1ccc2c(NCCCCc3ccccc3)c3ccccc3nc2c1`, for which the growth was -38.7% (active).
With `COC1=CC(=O)c2ccccc2C1=O`, the growth is 77.8%.

Values taken from PubChem BioAssay (NCI).
